Test results reported in PubChem BioAssay (NCI).
This is part of a sample that, as a whole, favours compounds with a hit. Of some 79,000 tested, about 15% had one in any assay. Unmarked numbers belong to inactive results. Activity calls are given as the source filed them. Rule as the data show it: active = growth inhibition above about 70%; inactive = the rest.

Tests used:
[1] = NCI Yeast Anticancer Drug Screen. Data for the rad50 strain (AID 155);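 also: 0% = growth of vehicle-only cultures of the same strain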; settings: S. cerevisiae rad50 strain growth inhibition, stronger effect = higher value
Method in brief: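 Inhibition values express reduced yeast growth in compound-treated cultures relative to vehicle-treated controls.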

[2] = NCI Yeast Anticancer Drug Screen. Data for the mec2-1 strain (AID 157); settings: S. cerevisiae mec2-1 strain, stronger effect = higher value
Method in brief: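 Test agents were screened against the mec2-1 yeast strain, with defined DNA repair or cell cycle alteration. Growth was scored as inhibition against vehicle-only controls.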

[3] = NCI Yeast Anticancer Drug Screen. Data for the sgs1 mgt1 strain (AID 161);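 also: 0% = growth of cultures given vehicle only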; settings: S. cerevisiae sgs1 mgt1 strain, stronger effect = higher value
Method in brief: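 Inhibition of yeast growth, normalised to vehicle-treated controls, is reported for a strain bearing genetic alterations in DNA damage repair.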

[4] = NCI Yeast Anticancer Drug Screen. Data for the cln2 rad14 strain (AID 165);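 also: 0% = growth equal to vehicle treated cultures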; settings: S. cerevisiae cln2 rad14 strain, stronger effect = higher value
Method in brief: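 Growth of compound-exposed yeast (cln2 rad14 genotype) measured and expressed as inhibition relative to vehicle.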

[5] = NCI Yeast Anticancer Drug Screen. Data for the bub3 strain (AID 167); settings: S. cerevisiae bub3 mutant strain, stronger effect = higher value
Method in brief: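 Steps: expose the mutant yeast strain to compound; grow alongside vehicle-treated cultures; measure growth; express inhibition against the vehicle cultures.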

[6] = NCI Yeast Anticancer Drug Screen. Data for the mlh1 rad18 strain (AID 175); settings: S. cerevisiae mlh1 rad18 strain growth inhibition, stronger effect = higher value
Method in brief: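 In this whole-cell yeast screen, a strain with altered DNA damage repair is challenged with compound, and its growth is measured against matched vehicle-treated controls.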

[7] = at 5.0 µM (retest, dose inferred, filed as 0.5)
[8] = at 50.0 µM (retest, dose inferred, filed as 5.0)

SMILES	growth inhibition [1, 7]	growth inhibition [1, 8]	growth inhibition ([1]; at 50.0 µM)	growth inhibition [2, 7]	growth inhibition [2, 8]	growth inhibition ([2]; at 50.0 µM)	growth inhibition [3, 7]	growth inhibition [3, 8]	growth inhibition ([3]; at 50.0 µM)	growth inhibition [4, 7]	growth inhibition [4, 8]	growth inhibition ([4]; at 50.0 µM)	growth inhibition [5, 7]	growth inhibition [5, 8]	growth inhibition ([5]; at 50.0 µM)	growth inhibition [6, 7]	growth inhibition [6, 8]	growth inhibition ([6]; at 50.0 µM)
CC(NCCO)c1ccc2ccccc2c1 (stereo not given)	0%	8%	2.15%	3%	-4%	-13.2%	-10%	-6%	2.3%	3%	-3%	30.7%	3%	-1%	-14.9%	-1%	8%	-3.8%
c1ccc(C2=NC(=c3ccc(=C4N=C(c5ccccc5)C(c5ccccc5)=N4)cc3)N=C2c2ccccc2)cc1	3%	44%	86.6% (active)	3%	17%	65.6%	-2%	48%	59.9%	7%	5%	29.6%	3%	8%	51.3%	1%	19%	93.7% (active)
CCCCCCCC/C=C\CCCCCCCC(=O)OCCCCC	-7%	2%	15.6%	-5%	0%	13.8%	-2%	18%	17.2%	-8%	-10%	60.8%	-6%	-8%	40.5%	15%	11%	33.6%
O=C(CSc1nccc(=O)[nH]1)c1ccccc1	2%	24%	89.4% (active)	1%	38%	81.7% (active)	5%	7%	60.1%	-5%	4%	32.4%	-2%	40%	86% (active)	4%	52%	40.8%
CCCCCCCCCCCCSC1=C(N)C(=O)c2ccccc2C1=O	3%	2%	8.35%	0%	3%	11.1%	8%	-5%	-9.05%	-3%	0%	32.3%	-1%	-1%	11.3%	0%	5%	53%
CCCCCN(CCCCC)CC(C)(C)C(O)c1ccc(OC)c2ccccc12 (stereo not given)	-2%	42%	51.9%	-4%	18%	47.6%	1%	81% (active)	52.5%	-4%	27%	86.9% (active)	0%	64%	33.2%	-2%	57%	77.3% (active)
CN(C)c1cc[c]([Sn]([c]2ccc(N(C)C)cc2)([c]2ccc(N(C)C)cc2)[c]2ccc(N(C)C)cc2)cc1	0%	0%	72.5% (active)	4%	4%	34.1%	-9%	-9%	37%	-12%	-12%	34.4%	-12%	-12%	49.4%	-18%	-18%	78.8% (active)
O/N=C1/C(=C/c2ccc3c(c2)OCO3)CCCC1C(NO)c1ccc2c(c1)OCO2 (stereo not given)	-2%	65%	82.3% (active)	-2%	3%	90.5% (active)	4%	50%	97% (active)	-5%	25%	-7.15%	-2%	51%	38.4%	-3%	27%	97.4% (active)
O=[N+]([O-])c1ccccc1C1CN=NN1c1ccccc1 (stereo not given)	-9%	47%	-0.9%	-2%	25%	17.9%	-1%	33%	38.2%	-14%	32%	-11.3%	-3%	61%	85.5% (active)	0%	37%	24.9%
CN(C)C(=S)SC1(CN2CCOCC2)COc2c(Cl)cc(Cl)cc2C1=O (stereo not given)	1%	97% (active)	90.4% (active)	3%	96% (active)	76.2% (active)	3%	97% (active)	95.3% (active)	6%	96% (active)	75% (active)	5%	96% (active)	79.3% (active)	1%	97% (active)	89.5% (active)
O=[N+]([O-])c1ccc2c(c1)CCc1ccccc1-2	10%	77% (active)	52.6%	-18%	37%	-2.75%	12%	75% (active)	76.6% (active)	-1%	33%	9.4%	-15%	78% (active)	20.4%	16%	89% (active)	68.7%
CC1=NC(C)C(C)S1 (stereo not given)	-1%	3%	9.45%	0%	0%	5.5%	-1%	1%	-2.5%	4%	0%	16.1%	3%	3%	55.9%	2%	4%	12.7%
C/C(=N\NC(=S)N1CCCC1)c1cnccn1	61%	98% (active)	98.8% (active)	56%	99% (active)	99% (active)	77% (active)	98% (active)	99.3% (active)	74% (active)	98% (active)	97.7% (active)	33%	97% (active)	99% (active)	80% (active)	98% (active)	99.1% (active)
CCOC(=O)C(=O)CC(=O)C(Br)C(Br)c1ccc(Cl)cc1 (stereo not given)	78% (active)	99% (active)	99.5% (active)	85% (active)	99% (active)	99.6% (active)	97% (active)	99% (active)	99.4% (active)	69%	100% (active)	99% (active)	92% (active)	99% (active)	99.3% (active)	90% (active)	99% (active)	99.5% (active)
O=[N+]([O-])c1cnc(F)c(Br)c1	99% (active)	99% (active)	99.1% (active)	99% (active)	100% (active)	99.2% (active)	99% (active)	99% (active)	99.2% (active)	98% (active)	99% (active)	98.7% (active)	99% (active)	99% (active)	99.1% (active)	99% (active)	99% (active)	99.3% (active)
N#Cc1ccc2nc3ccc(N)cc3nc2c1	-22%	96% (active)	79.2% (active)	4%	76% (active)	39.1%	-18%	86% (active)	20.1%	-6%	82% (active)	10.6%	-13%	82% (active)	43.3%	-5%	96% (active)	48%
O=C1/C(=C\c2ccc(Cl)cc2Cl)Sc2scc(-c3ccc(O)c(O)c3)[n+]21	18%	55%	86.2% (active)	6%	67%	76.9% (active)	15%	71% (active)	97.8% (active)	1%	71% (active)	46.5%	-10%	81% (active)	85.7% (active)	28%	68%	91.8% (active)
CC(O)C(O)C(O)C(O)C(O)C(=O)O (stereo not given)	-2%	-6%	18.4%	-2%	-1%	10.9%	-1%	-2%	-9.1%	4%	-3%	1.95%	0%	4%	45.7%	-1%	-7%	-10.9%
Clc1ccc(SCCN2CCN(CCSc3ccc(Cl)cc3)CC2)cc1	76% (active)	98% (active)	83.2% (active)	79% (active)	99% (active)	77.9% (active)	92% (active)	99% (active)	94.2% (active)	54%	98% (active)	86.9% (active)	85% (active)	99% (active)	92.1% (active)	88% (active)	99% (active)	96.6% (active)
N#Cc1c(-c2ccc(Cl)cc2)c(-c2ccc(Cl)cc2)nn(CCOC(=O)CN)c1=O	18%	94% (active)	40.5%	10%	96% (active)	57%	-27%	89% (active)	45.6%	6%	82% (active)	18.6%	-16%	86% (active)	35.1%	22%	97% (active)	87% (active)
